Compounds without any hit were thinned out: in the full panel of roughly 83,000, 20% have a hit.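 Negative percent growth values reflect cell death: -40 means 40% of the cells present at the start died, and -100 means all died.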 Unmarked numbers belong to inactive results. Calls of active or inactive are those of the source. Rule for the calls: active = growth percent below 10; inactive = the rest.
Experiments:
Test in all cases: NCI-60 one-dose screen, 48 h (100 = growth as untreated, 0 = no growth, -100 = all killed)
Details in all cases: 10 µM
[1] = tested on: HCT-15 colon
[2] = tested on: HT29 colon
[3] = tested on: SNB-75 CNS
[4] = tested on: SNB-19 CNS
[5] = tested on: U251 CNS
[6] = tested on: PC-3 prostate
[7] = tested on: UACC-62 melanoma
[8] = tested on: LOX IMVI melanoma
[9] = tested on: SK-MEL-28 melanoma
[10] = tested on: SK-MEL-2 melanoma
[11] = tested on: SN12C renal
[12] = tested on: UO-31 renal
[13] = tested on: TK-10 renal
[14] = tested on: ACHN renal
[15] = tested on: CAKI-1 renal
[16] = tested on: A498 renal
[17] = tested on: CCRF-CEM leukemia
[18] = tested on: MOLT-4 leukemia
[19] = tested on: SK-MEL-5 melanoma
[20] = tested on: EKVX NSCLC

SMILES | growth [1] | growth [2] | growth [3] | growth [4] | growth [5] | growth [6] | growth [7] | growth [8] | growth [9] | growth [10] | growth [11] | growth [12] | growth [13] | growth [14] | growth [15] | growth [16] | growth [17] | growth [18] | growth [19] | growth [20]
CCNC(=S)NN | 86.1% | 56.2% | 77% | 97.2% | 87.2% | 60.7% | 99.2% | 96.8% | 107% | 128% | 81.7% | 68.4% | 130% | 96.4% | 90.1% | 91.2% | 46.2% | 73.3% |  | 
Cc1ccccc1C1=N[C@@H](Cc2ccccc2)C(=O)c2c(nc3ccccn23)N1 | 100% | 115% | 70.8% | 109% | 100% | 89.4% | 103% |  | 113% | 115% | 107% | 80.6% | 138% | 94.5% | 88.9% | 98.2% | 105% | 111% | 103% | 
Cc1ccc(-c2cc(-c3cccc(Nc4ccnc5cc(Cl)ccc45)c3)nc3nc(N)[nH]c(=O)c23)cc1 | 99.4% | 97.5% | 76.9% | 84.8% | 88.5% | 95.8% | 97.7% | 92.8% | 110% | 87.6% | 96.6% | 78.1% | 112% | 105% | 94.8% | 109% | 56.1% | 81.8% |  | 
O=C1NN(c2ccccc2)C(c2cccnc2)=N/C1=C\c1cccnc1 | 93.9% | 97.2% | 79.6% | 92.7% | 102% |  | 86.1% | 82.9% | 116% | 103% | 102% | 82.7% | 110% | 95.4% | 89% | 52.3% | -22% (active) | 96.4% |  | 
CC(C)=C1CCC(C)C/C1=N\N=C(N)N (stereo not drawn) | 99.7% | 102% | 97.7% | 97.5% | 96.5% |  | 103% | 93.9% | 109% | 102% | 103% | 81.3% | 98.3% | 105% | 93.3% | 88.6% | 86.9% | 98.8% | 98.6% | 
CC1=CSC2=NC(c3ccc(Cl)c(Cl)c3)=CC(c3ccc(Cl)cc3)N12 (stereo not drawn) | 66.9% | 101% | -21.8% (active) | 38.5% | 34.8% |  | 10.6% | -82.4% (active) | 37.4% | -14.1% (active) | 13.7% | 7.9% (active) | 18.6% | 13.5% | 5.28% (active) | -12% (active) | 31.9% | 35.2% | 13.6% | 
CCCCCCCCCCCCCCCCCBr | 102% | 97.5% | 84.3% | 95.9% | 103% |  | 104% | 101% | 108% | 108% | 98.9% | 91.4% | 108% | 102% | 97.2% | 64.1% | 94.4% | 96% | 98.9% | 
COc1ccc2nc(/C=C/c3ccc(N(C)C)cc3)sc2c1 | 93.8% | 93.3% | 92.3% | 131% | 90.7% |  | 94.7% | 91.5% | 109% | 101% | 91.4% |  | 103% | 104% | 97.6% | 71.7% | 82.6% | 77.7% | 90.1% | 96.9%
CCCCCCCCCCCCCC[n+]1ccccc1 | 34.5% | -52.4% (active) | -39.5% (active) | -45.4% (active) | -88.3% (active) |  | -81.1% (active) | -72.1% (active) | -23.5% (active) | -78% (active) | -41.8% (active) |  | -70.4% (active) | 4.31% (active) | -43.8% (active) | 7.27% (active) | -42.2% (active) | -51.9% (active) | -95.3% (active) | 
O=C(COc1ccc(Cl)cc1Cl)Oc1coc(CSc2nc3ccccc3s2)cc1=O | 103% | 114% | 112% | 103% | 97.3% |  | 70.5% | 90.5% | 131% | 94.5% | 92.3% |  | 107% | 101% | 101% | -21.3% (active) | 88.7% | 86.4% | -78% (active) | 106%
O=C(NNc1nc(N2CCCC2)nc(N2CCCC2)n1)c1ccccc1 | 108% |  | 88.7% | 99.6% | 98.5% | 101% | 99.3% | 110% | 106% | 101% | 100% | 81.7% | 114% | 102% | 116% | 102% | 103% | 68.4% | 110% | 102%
O=C(Nc1ccc(OCc2nnc(-c3ccccc3)o2)c(F)c1)Nc1ccc(Cl)c(Cl)c1 | 49.4% | 53% | 66.4% | 59.9% | 50.5% |  | 58% | 54.8% | 73% | 72.9% | 64% | 68.5% | 66.2% | 39% | 68.4% | 12.4% | 37.6% | 43.8% | 65.9% | 
CCOC(=O)Cn1nnc(-c2ccc(OCc3ccccc3F)cc2)n1 | 88.5% | 92.4% | 57.8% | 93.9% | 99% |  | 81.4% |  | 72.9% | 100% | 98.2% | 58% | 105% | 84.6% | 76.5% | 40.9% | 92.4% | 90% | 91.5% | 
O=[N+]([O-])C1CC2C=CC1C2 (stereo not drawn) | 100% | 99% | 93.1% | 109% | 101% |  | 103% | 95.6% | 110% | 92.8% | 102% | 80.8% |  | 106% | 95.1% | 78.2% |  | 96.1% | 106% | 92.7%
CCCn1c(=O)c2c(nc(-c3cccc(OCCCCl)c3)n2C)n(CCC)c1=O | 69.1% | 74.2% | -12.7% (active) | 32.9% | 17% |  | 78.9% | 48.5% | 81.7% | 75.6% | 37.3% | 27.8% | 36.5% | 3.03% (active) | 43.7% | -10.8% (active) | 86.3% | 73.2% | 64.9% | 
NC(=O)C1CCCN(Cc2c[nH]c3ccccc23)C1 (stereo not drawn) | 102% | 95.6% | 85.9% | 103% | 95.2% |  | 104% | 90.1% | 110% | 86.5% |  | 75.4% | 93.7% | 103% | 94.4% | 81% | 106% | 99.2% |  | 99.9%
CCCCCC(CCC)COC(=O)c1ccc(OC)cc1 (stereo not drawn) | 99% | 101% | 89.2% | 112% | 96% |  | 104% | 94.5% | 110% | 96% |  |  | 95.6% | 106% | 92.3% | 109% | 75.3% | 100% | 104% | 100%
COc1ccc(-c2csc(NC(=O)CO[N+](=O)[O-])n2)cc1 | 104% | 105% | 96.1% | 102% | 98.6% |  | 101% | 88% | 105% | 81.6% | 102% | 83.1% | 106% | 101% | 95.2% | 126% |  | 93.1% | 30.3% | 

— PubChem BioAssay (NCI)
